Numbering of substitutions follows the chain as printed. Names and notes keep the numbering of the source.

The labels stand for the following.
T1: SmpO45 (Staphylococcus aureus plasmid pWBG745, UniProt UPI0001BEA8D3 1-84)
T1 sequence: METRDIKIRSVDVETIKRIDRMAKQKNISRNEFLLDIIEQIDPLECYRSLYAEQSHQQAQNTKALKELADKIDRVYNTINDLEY

T2: SmpO49 (Staphylococcus aureus plasmid pWBG749, UniProt UPI0001BEA96A 1-84)
T2 sequence: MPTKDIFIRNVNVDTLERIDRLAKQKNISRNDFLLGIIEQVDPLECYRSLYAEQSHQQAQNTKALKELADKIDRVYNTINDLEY

T3: SmpOUNa (plasmid pC02)
T3 chain: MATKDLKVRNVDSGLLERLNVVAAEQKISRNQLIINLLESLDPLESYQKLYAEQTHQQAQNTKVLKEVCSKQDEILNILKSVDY

T4: SmpO408 (Staphylococcus aureus M0408)
T4 chain: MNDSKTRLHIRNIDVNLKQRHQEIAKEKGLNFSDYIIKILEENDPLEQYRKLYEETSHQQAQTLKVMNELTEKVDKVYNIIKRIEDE

T5: SmpOSep (Staphylococcus epidermidis VCU120)
T5 chain: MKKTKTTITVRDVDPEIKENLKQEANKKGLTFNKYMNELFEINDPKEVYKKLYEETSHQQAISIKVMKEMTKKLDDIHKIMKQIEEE

T6: SmpO49-F7K (Staphylococcus aureus plasmid pWBG749, UniProt UPI0001BEA96A 1-84, F7K)
T6 sequence: T2 sequence with F7K

B1: OT45.3 (dsDNA)
DNA 1: GACACTATAGTTTATTGTGGGGTCACTTTA
DNA 2: TAAAGTGACCCCACAATAAACTATAGTGTC
B2: ossA45-9 (dsDNA)
DNA 1: ATTGTGGGCTCACTTT
DNA 2: AAAGTGAGCCCACAAT
B3: ossA49-3 (dsDNA)
DNA 1: TTAATGATATCACTAT
DNA 2: ATAGTGATATCATTAA
B4: OT45.10 (dsDNA)
DNA 1: CCCCATAAAATATGGGGTCATATTTCCCTT
DNA 2: AAGGGAAATATGACCCCATATTTTATGGGG
B5: OT45.11 (dsDNA)
DNA 1: TATGGGGTCATATTTCCCTTATGCTCTTAC
DNA 2: GTAAGAGCATAAGGGAAATATGACCCCATA
B6: ossA45-13 (dsDNA)
DNA 1: ATTGTGGGGTCAGTTT
DNA 2: AAACTGACCCCACAAT
B7: ossA45 (dsDNA)
DNA 1: ATTGTGGGGTCACTTT
DNA 2: AAAGTGACCCCACAAT
B8: ossA45-14 (dsDNA)
DNA 1: ATTGTGGGGTCACATT
DNA 2: AATGTGACCCCACAAT
B9: ossA49-4 (dsDNA)
DNA 1: TTTTTGATATCACTAT
DNA 2: ATAGTGATATCAAAAA
B10: ossBUNa (dsDNA)
DNA 1: AAAATGGGTACATATT
DNA 2: AATATGTACCCATTTT
B11: ossA49-13 (dsDNA)
DNA 1: TTTATGATATCAGTAT
DNA 2: ATACTGATATCATAAA
B12: ossA45-5 (dsDNA)
DNA 1: ATTGAGGGGTCACTTT
DNA 2: AAAGTGACCCCTCAAT
B13: OTUNa For/Rev_13 (dsDNA)
DNA 1: TTTAAAACCCTTGAAATATCTGGCTTCGCC
DNA 2: GGCGAAGCCAGATATTTCAAGGGTTTTAAA
B14: ossA49-14 (dsDNA)
DNA 1: TTTATGATATCACAAT
DNA 2: ATTGTGATATCATAAA
B15: ossB408 (dsDNA)
DNA 1: TAATAGGTGGCAAATT
DNA 2: AATTTGCCACCTATTA
B16: ossA45-3 (dsDNA)
DNA 1: ATAGTGGGGTCACTTT
DNA 2: AAAGTGACCCCACTAT
B17: ossA49-1 (dsDNA)
DNA 1: ATTATGATATCACTAT
DNA 2: ATAGTGATATCATAAT
B18: ossA45 C11G (dsDNA)
DNA 1: ATTGTGGGGTGACTTT
DNA 2: AAAGTCACCCCACAAT
B19: OT49.12 (dsDNA)
DNA 1: GATGATAGCAAATTCCCCTTATGCTCTTAC
DNA 2: GTAAGAGCATAAGGGGAATTTGCTATCATC
B20: ossA45-1 (dsDNA)
DNA 1: TTTGTGGGGTCACTTT
DNA 2: AAAGTGACCCCACAAA
B21: OTUNa For/Rev_14 (dsDNA)
DNA 1: TTGAAATATCTGGCTTCGCCAGATTACCCA
DNA 2: TGGGTAATCTGGCGAAGCCAGATATTTCAA
B22: OT49.11 (dsDNA)
DNA 1: CCGATGATAGCAAATTCCCCTTATGCTCTT
DNA 2: AAGAGCATAAGGGGAATTTGCTATCATCGG

One test has as its target T1, SmpO45. Description: SPR (ReDCaT); 300 mM NaCl; 10 mM HEPES, 3 mM EDTA, 0.05% Tween 20, NaCl 150 mM (SmpO49 screens), 300 mM (SmpO45, SmpO408, SmpOUNa screens) or 250 mM (Table S4); pH and temperature not stated; protein 1 uM; high values mean tight binding. As to conditions: protein: recombinant; tags: His6-TEV, cleaved; chain copies: 4. In a few lines:
(§1)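 The running buffer was 10 mM HEPES, 300 mM NaCl, 3 mM EDTA, 0.05% Tween 20, and protein at 1 μM was injected at 30 μl/min for 60 s contact and 60 s dissociation. The protein had been expressed in E. coli BL21(DE3)pLysS, cleaved of its tag, and purified by nickel-affinity and size-exclusion chromatography. OriT oligonucleotides were captured at 1 μM on Fc2 of a Biacore T200 SA chip by reusable DNA capture, and a linker was captured on Fc1. Values are DNA binding expressed as %Rmax.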
As to B1, the binding signal was 29.5 ± 1.43 %Rmax.

For B2, the binding signal came out at 0.616 ± 0.0355 %Rmax.

Turning to B4, the binding signal stood at 31.8 ± 2.19 %Rmax.

In the case of B5, the binding signal worked out at 21.2 ± 1.26 %Rmax.

Consider B6, for which the binding signal was 30.8 ± 1.19 %Rmax.

As to B7, the binding signal came out at 36.5 ± 3.64 %Rmax.

Take B8: the binding signal is 38.9 ± 1.1 %Rmax.

Turning to B12, the binding signal was determined as 13.5 ± 0.663 %Rmax.

On to B16, for which the binding signal worked out at 31.73 ± 0.268 %Rmax.

As to B18, the binding signal stood at 0.641 ± 0.0361 %Rmax.

Turning to B20, the binding signal worked out at 42.58 ± 0.128 %Rmax.

A further test addresses T2, SmpO49. Description: SPR (ReDCaT); 150 mM NaCl; 10 mM HEPES, 3 mM EDTA, 0.05% Tween 20, NaCl 150 mM (SmpO49 screens), 300 mM (SmpO45, SmpO408, SmpOUNa screens) or 250 mM (Table S4); pH and temperature not stated; protein 1 uM; high values mean tight binding. The note with it: protein: recombinant; tags: His6-TEV, cleaved; chain copies: 4. In a few lines: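 Tag-cleaved protein, expressed in E. coli BL21(DE3)pLysS and purified by nickel-affinity and size-exclusion chromatography, was screened on a Biacore T200 SA chip by reusable DNA capture. OriT oligonucleotides were captured at 1 μM on Fc2, with a control linker on Fc1. Protein at 1 μM was injected at 30 μl/min (60 s contact, 60 s dissociation) in 10 mM HEPES, 150 mM NaCl, 3 mM EDTA, 0.05% Tween 20. DNA binding is reported as %Rmax.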
As to B3, the binding signal turned out to be 26.8 ± 1.8 %Rmax.

On to B9, for which the binding signal stood at 12.1 ± 1.41 %Rmax.

On to B11, for which the binding signal came to 18.1 ± 1.02 %Rmax.

With B14, the binding signal was 24.9 ± 1.06 %Rmax.

With B17, the binding signal worked out at 26.7 ± 1.94 %Rmax.

With B19, the binding signal was determined as 0.431 ± 0.0378 %Rmax.

On to B22, for which the binding signal was found to be 0.467 ± 0.033 %Rmax.

Another test addresses T1, SmpO45. Description: SPR (ReDCaT); 250 mM NaCl; 10 mM HEPES, 3 mM EDTA, 0.05% Tween 20, NaCl 150 mM (SmpO49 screens), 300 mM (SmpO45, SmpO408, SmpOUNa screens) or 250 mM (Table S4); pH and temperature not stated; protein 1 uM; high values mean tight binding. As to conditions: protein: recombinant; tags: His6-TEV, cleaved; chain copies: 4.
In the case of B7, the binding signal was found to be 37.5 %Rmax.

Regarding B10, the binding signal turned out to be 0.8 %Rmax.

As for B15, the binding signal was 0.4 %Rmax.

Another test has as its target T3, SmpOUNa. Described as above. As to conditions: protein: recombinant; tags: His6-TEV, cleaved; chain copies: 4.
B7: the binding signal is 7.1 %Rmax.

In another test the target is T4, SmpO408. The description is as above. The note with it: protein: recombinant; tags: His6-TEV, cleaved; chain copies: 4.
Take B7: the binding signal amounted to 10.7 %Rmax.

With B15, the binding signal was 34.2 %Rmax.

The next test has as its target T5, SmpOSep. The description is as above. As to conditions: protein: recombinant; tags: His6-TEV, cleaved; chain copies: 4.
On to B7, for which the binding signal came out at 2.9 %Rmax.

Consider B10, for which the binding signal was found to be 1.5 %Rmax.

The next test concerns the target T6, SmpO49-F7K. Described as above. As to conditions: protein: recombinant; tags: His6-TEV, cleaved; chain copies: 4.
As to B7, the binding signal is 31.3 %Rmax.

The next test has as its target T3, SmpOUNa. Description: SPR (ReDCaT); 300 mM NaCl; 10 mM HEPES, 3 mM EDTA, 0.05% Tween 20, NaCl 150 mM (SmpO49 screens), 300 mM (SmpO45, SmpO408, SmpOUNa screens) or 250 mM (Table S4); pH and temperature not stated; protein 1 uM; high values mean tight binding. As to conditions: protein: recombinant; tags: His6-TEV, cleaved; chain copies: 4. In a few lines:
as §1
B13: the binding signal was determined as 2.14 ± 0.24 %Rmax.

On to B21, for which the binding signal was 1.29 ± 0.0865 %Rmax.

The record behind these values is PMC8136818, “Evolving origin-of-transfer sequences on staphylococcal conjugative and mobilizable plasmids—who’s mimicking whom?”.
